Only some compounds are listed: those with a hit (about 0.52% of all), similar ones and a draw of the others.
S aureus helic: inhibitors of S. aureus replicative helicase, primary screen, biochemical, fluorescence unwinding readout | purified S. aureus helicase, fluorescence unwinding assay | inhibition, % (test concentration not listed) | 0.05% of 120,000 active | AID 485395, 2010; in the data active = inhibition above about 25%, passing the limit was not always enough;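 also: 0% = mean of negative control wells and 100% = mean of positive control wells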
Sa growth inh: S. aureus growth inhibition at 42 and 30 °C, primary screen, LtaS inhibitor project, RN4220, two temperatures; OD600, 20 h, 42 °C; hits give low values; relative growth, % (no concentration beside the values); 0.53% of 170,000 active;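 active = relative growth at most 50% at the other temperature and 20+ points below 30 °C, or under 10% at both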
* hit, by the source's call; / = no result shown.

SMILES	S aureus helic	Sa growth inh
COc1ccc(C)cc1NC(=O)c1cc(C(=O)Nc2cc(C)ccc2OC)n(C)n1	21	88
O=C(/C=C/c1ccccc1)NCc1n[nH]c(=O)c2ccccc12	12	121
CCSC1=N/C(=C\c2ccco2)C(=O)N1c1ccc(OC)c(Cl)c1	-17	92
C=CCn1c(O)c(C2=c3cc(Br)ccc3=NC2=O)c2ccccc21	3	1.4*
Cc1cc(Nc2ccccc2)n(-c2ccccc2C(=O)O)n1	32	108
O=C1c2ccccc2C(=O)c2c1oc1c3c(ccc21)OCN(Cc1ccccc1)C3	4	106
CCN(CC)C(=O)CSc1nc2c(c(=O)n(C)c(=O)n2C)n1Cc1ccccc1C	18	91
O=C(Nc1ccc(Cl)c(Cl)c1)OCc1ccco1	6	44
COc1ccc(-c2nnc(NC(=O)c3ccc(S(=O)(=O)N4CCCc5ccccc54)cc3)o2)cc1	5	92
N#C[C@@H]1C[C@@](C#N)(C(=O)c2ccccc2)[C@H]2C=Cc3ccccc3N12	-2	5.3*
CCC(=O)N1CCCc2cc(S(=O)(=O)CCC(=O)Nc3ccc(CC)cc3)ccc21	14	88
Cc1c(C#N)c(O)n(CCCO)c(=O)c1N=Nc1c(C)n(C)n(-c2ccccc2)c1=O	-25	74
c1ccc(-c2nn(-c3ccccc3)c3c2cnc2ccccc23)cc1	13	109
CC(=O)N1CCN(c2ccc(OCC3CO[C@](Cn4ccnc4)(c4ccc(Cl)cc4Cl)O3)cc2)CC1 (stereo not given in full)	/	2.6*
O=C1C2C=CC=CC2=NC(=S)[N+]1=Nc1c(O)[nH]c2ccccc12 (stereo not given)	11	1.4*
Cc1cc(=O)[nH]c(SCC(=O)Nc2ccc(Br)cc2)c1C#N	0	7.7*
CC1(C)S[C@@H]2[C@H](NC(=O)Cc3ccccc3)C(=O)N2[C@H]1C(=O)O	/	-0.9*
Cc1c(C#N)c(N)n(Cc2cc(C(F)(F)F)cc(C(F)(F)F)c2)c1C	14	-0.1*
Cc1ccc(Sc2ncccc2C(=O)NCc2ccco2)cc1	-14	99
CN1c2ccccc2N(C)C1c1ccc(O)cc1	2	-1.2*
CS/C(=N\S(=O)(=O)c1cccs1)NC(=O)c1ccccc1	13	98
COc1ccc(NC(=O)CCS(=O)(=O)c2nc(-c3cccs3)cc(C(F)(F)F)n2)cc1	/	88
CCN1CCN(CC(O)COc2ccc(C(=O)OC)cc2)CC1 (stereo not given)	-5	/
O=C(COCc1cc(-c2ccc(F)cc2)on1)NCCN1CCCC1	8	102
O=C(CSc1ccc(S(=O)(=O)N2CCN(Cc3ccccc3)CC2)cn1)NC(=O)NC1CCCC1	4	100
SMILES	S aureus helic	Sa growth inh
Cc1cccc(C(=O)Sc2cccccc2=O)c1	0	-1.0*
CCOC(=O)c1c2c(n3ccccc13)C(=O)c1ccccc1C2=O	-9	9.7*
COc1ccccc1C(=O)Nc1sc2c(c1C(N)=O)CCC2	6	111
COc1c(N2CCNC(C)C2)c(F)cc2c(=O)c(C(=O)O)cn(C3CC3)c12 (stereo not given)	/	-0.9*
CCOc1ccc(NC(=O)N2CCN(c3ccc(Cl)c(Cl)c3)CC2)cc1	/	107
COc1cccc(Nc2ncccc2C(=O)Nc2ccc(F)cc2)c1	-5	72
Cc1c(Cl)cccc1NC1=NCC(=O)N1C1CCCC1	-4	118
COc1cc(CC(=O)OCC(N)=O)cc(OC)c1OC	-14	96
COc1ccc(Br)cc1S(=O)(=O)n1ccnc1	-8	/
CCCN(CCC)c1sc(S(C)(=O)=O)nc1S(=O)(=O)c1ccc(C)cc1	13	108
Cn1c(=N)n(CC(=O)c2ccc(-c3ccccc3)cc2)c2ccccc21	8	117
NC(=O)c1nn(CC(=O)N2CCN(Cc3nc4ccccc4s3)CC2)c(=O)c2ccccc12	11	99
CCOC(=O)COC1=C(c2ccccc2)C(=O)c2ccccc2C1=O	14	5.9*
CC(=O)Nc1ccccc1-c1nc2ccccc2[nH]c1=O	8	122
O=C(NCCC1=CCCCC1)c1ccccc1CSc1ncn[nH]1	14	88
Cc1ccc2cccc(OC(=O)c3ccc(Br)o3)c2n1	-23	0.3*
NC(N)=N/N=C/c1cn(-c2ccccc2)nc1-c1ccccc1	-19	-1.6*
CCc1c(C)c2ccc(OCC(=O)C(C)(C)C)c(C)c2oc1=O	-2	116
Cc1nnc(SCC2=C(C(=O)O)N3C(=O)[C@@H](NC(=O)Cn4cnnn4)[C@H]3SC2)s1	/	-0.6*
Oc1ccc(Cl)cc1Sc1cc(Cl)ccc1O	12	3.6*
FC(F)Oc1ccc(N=C=S)cc1	-3	92
CC1CCCCN1Cc1cn2c(-c3ccc(Br)cc3)nnc2s1 (stereo not given)	18	/
CC(C)(C)c1ccc(OCCn2c(=O)oc3ccccc32)cc1	13	91
CC(C(=O)Nc1cccc(Cl)c1)N1CCNC(=O)C1 (stereo not given)	2	100
Cc1ccc(C)c(C(=O)N2CCC(c3nc4c(nnn4Cc4ccccc4)c(=O)[nH]3)CC2)c1	/	3.7*
SMILES	S aureus helic	Sa growth inh
FC(F)(F)c1ccccc1NC(=S)N1CCC2(CC1)OCCO2	22	104
Cc1nn(CC(=O)c2ccc(Br)cc2)c(N)[n+]1C	-14	/
CC[N+](C)(CC)Cc1ccccc1	0	70
Cc1ccc(-n2c(=O)oc3ccc(Cl)cc3c2=O)cc1	18	68
Cc1[nH]n2c(=O)cc(-c3ccc(Cl)cc3)nc2c1-c1ccccc1	/	-0.5*
CC(C)(C)c1ccc(C(=O)Nc2c3c(nn2-c2cccc(Cl)c2)CS(=O)C3)cc1 (stereo not given)	6	/
O=C1c2ccccc2C(=O)N1c1nccs1	-8	83
CN1/C(=C/C=C(C#N)C#N)C=Cc2ccccc21	-50	76
O=C(O)C(=O)/C=C(\O)c1ccccc1	/	93
COc1ccc(/C=C2\CCCC3=C2Nc2ncnn2C3c2ccc(OC)cc2)cc1 (stereo not given)	4	80
Nc1ccccc1NCCO	-22	88
COC(NC(=O)Nc1nc2ccccc2s1)(C(F)(F)F)C(F)(F)F	3	5.5*
CC(=O)N(Cc1ccc2c(c1)OCO2)c1nnc(C)s1	-15	94
Cc1cccc(-n2nnnc2S(C)(=O)=O)c1	/	-0.6*
Cc1cc(C)cc(C(=O)Nc2ccccc2N2CCOCC2)c1	6	95
COc1ccc(C(c2c(C)[nH]c3ccccc23)N2CCCC2)cc1 (stereo not given)	21	/

Compound activity (PubChem)
